Compounds with a hit are over-represented: about 8% of the library has one in this group of screens.
HCV inhibitor: qHTS Assay for Inhibitors of Hepatitis C Virus (HCV) | Huh7.5.1 HCVcc-Cre infection, luciferase reporter, 44 h | Potency, µM (titrated, usually from 41.8 µM), inactives show top-dose activity change, negative = inhibition, most hits filed as inhibitors | 3.4% of 340,000 active; further: potency means the concentration at half of the fitted maximal effect; on the % scale 0 is the no-effect control and ±100 the full control effect
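Luciferase read-out (15 sec integration) after a 15 min room-temperature substrate step quantifies HCVcc-Cre infection. Cells, 1,000 per well, had compound added 4 h post-plating, then virus at ~0.5 moi, and were cultured 44 h.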
HCMV antiviral: qHTS Assay for inhibitors of the human cytomegalovirus (HCMV); HFF cells, HCMV-luciferase reporter, 72 h; hits give low values; activity change, negative = inhibition, % at 57.5 µM; 4.5% of 410,000 active; in the data active means activity change below about -60%; inconclusive means no clear call, values can overlap the other calls; inactive means above about -39%; further: on the % scale 0 is the no-effect control and ±100 the full control effect
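Cell-based, HFFs, 1000 cells/well, 16 h 37C; cpds in DMSO + HCMV-luc, MOI 1 PFU/cell; 72 h 37C; OneGlo luminescence after 5 min RT; norm. to buffer vs Salinomycin 10uM.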
MARV entry inh: qHTS for inhibitors of binding or entry into cells for Marburg Virus. Marburg virus pseudotyped entry inhibition, cell reporter. Potency, µM (highest dose often 37.8 µM), for the others: at the highest dose activity change, negative = inhibition, actives largely listed as inhibitors. 1.8% of 300,000 active; calls by dose curve; tested in HEK293 cells; further: potency means the concentration at half of the fitted maximal effect; on the % scale 0 is the no-effect control and ±100 the full control effect
Lassa entry inh: qHTS for Inhibitors of binding or entry into cells for Lassa Virus; Lassa virus pseudotype entry inhibition, cell reporter; Potency, µM (titrated, usually from 37.9 µM), for inactives: top-dose activity change, negative = inhibition, usual class: inhibitors; 1.2% of 300,000 active; calls by dose curve; tested in HEK293 cells; further: potency means the concentration at half of the fitted maximal effect; on the % scale 0 is the no-effect control and ±100 the full control effect; nearly all actives have a fitted effect of over 50% in size
SARS PLpro yeast: qHTS of Yeast-based Assay for SARS-CoV PLP | S. cerevisiae expressing SARS-CoV PLpro, growth rescue | Potency, µM (series often up to 32.9 µM), without a hit: at the top dose activity, positive = growth rescue, hits mostly activators | 0.19% of 330,000 active | AID 485353, 2010; calls by dose curve; further: potency means the concentration at half of the fitted maximal effect; 0% is about no effect; nearly all actives have a fitted effect of over 55% in size
FMDV inh: High Throughput Screening for Foot and Mouth Disease Virus Antivirals; FMDV antiviral cell-based qHTS; Potency, µM (doses to about 57.9 µM), inactives show at the top dose activity change, negative = inhibition, most hits filed as inhibitors; 1.2% of 410,000 active; AID 1159524, 2015; calls by dose curve; tested in HEK293T cells; further: read-out not given here; potency means the concentration at half of the fitted maximal effect; on the % scale 0 is the no-effect control and ±100 the full control effect; nearly all actives have a fitted effect of over 45% in size
HCV inh confirm: qHTS Assay for Inhibitors of Hepatitis C Virus (HCV): Confirmation Assay for Cherry-picked Compounds | shares compounds with HCV inhibitor | HCVcc-Cre infectious virus cell assay, luciferase, inhibition | Potency, µM (top dose mostly 41.8 µM), without a hit: top-dose activity, negative = inhibition, most hits filed as inhibitors | 78% of 640 active | AID 720575, 2013; further: potency means the concentration at half of the fitted maximal effect; nearly all actives have a fitted effect of over 80% in size
HCV cytotox: qHTS Assay for Inhibitors of Hepatitis C Virus (HCV): Cytotoxicity Counterscreen for Cherry-picked Compounds | shares compounds with HCV inhibitor | HCV host cell line cytotoxicity counterscreen | Potency, µM (doses to about 41.8 µM), for inactives: at the highest dose activity change, negative = cytotoxicity, actives largely listed as inhibitors | 22% of 640 active;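 further: potency means the concentration at half of the fitted maximal effect; 44 h compound exposure; on the % scale 0 is the no-effect control and ±100 the full control effect; nearly all actives have a fitted effect of over 55% in size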
An asterisk follows results filed as active; u = inconclusive; x = no result shown; [ ] = another dose, or the depositor's remark. Unless noted, the call rests on the fitted dose curve; in most records, active means well fitted curve in the direction sought with a large enough effect; inconclusive means small, poorly fitted or top-dose-only effect, or another doubt; inactive means no such curve, though single readings can be large; an effect the other way counts as inactive or inconclusive.

SMILES	HCV inhibitor	HCMV antiviral	MARV entry inh	Lassa entry inh	SARS PLpro yeast	FMDV inh	HCV inh confirm	HCV cytotox
CCOC(=O)c1c(NC(=O)COc2ccc(OC)cc2)sc(C(=O)N(CC)CC)c1C	x	-33	u	-22%[46.1 µM]	x	u	x	x
C[C@]12CCC(=O)C[C@@H]1CC[C@@H]1[C@@H]2CC[C@@]2(C)[C@H]1CC[C@]2(C)O	x	x	x	x	2%	x	x	x
CCOCCCNCc1cc(Br)ccc1OCc1ccccc1	u	-34	u	-25%	-30%	-2%	x	x
CCc1nc2cc(C(=O)N[C@H]3CCCCNC3=O)cc(NC(=O)c3ccccc3OC)c2n1C	x	x	x	x	x	-20%	x	x
Oc1ccccc1-c1nc(NCc2cccnc2)c2ccccc2n1	5.6µM*	-30	x	x	-6%	-2%	13µM*	12%
CCOc1ccc2nc(SCC(=O)NCc3ccc4c(c3)OCO4)[nH]c2c1	4µM*	143	9%	-11%	0%	-19%	u	-17%
O=C(CSc1nncn1-c1ccccc1)Nc1cccc(S(=O)(=O)N2CCCCC2)c1	13%	19	-2%	1%	11%	x	x	x
COCCCNC(=O)C1CCN(c2nc3ccc(C)cc3[nH]2)CC1	x	0	x	26%[46.1 µM]	x	23%	x	x
Nc1nc2c(s1)CCc1ccccc1-2	5%	-16	x	x	-11%	19%	x	x
Nc1ccc2oc(-c3cccc(Br)c3)nc2c1	u	x	-12%	u	-8%	12%	x	x
COc1ccc(C(=O)NNC(=O)C(NC(=O)c2ccccc2NC(=O)c2ccco2)C(C)C)cc1 (centres undefined)	4%	-38	17%[46.1 µM]	-2%	-13%	-17%	x	x
COc1ccc(C(C)NC(=O)CCc2ccccc2)cc1 (centres undefined)	23%	-9	-1%	-15%	1%	13%	x	x
COC(=O)c1cc2c(C)cc3ccc(C)cn3c-2c1C(=O)OC	4µM*	-21	1%	-13%	3%	0%	11µM*	43%
CCOC(=O)N1CCN(C(=O)c2ccc3c(c2)N(Cc2ccccc2F)C(=O)c2ccccc2S3=O)CC1 (centres undefined)	x	13	4%[46.1 µM]	-5%[46.1 µM]	x	-9%	x	x
COc1ccc(-c2ccc(SCC(=O)NCc3ccc4c(c3)OCO4)nn2)cc1OC	2.8µM*	30	u	u	1%	-26%	-25%	-9%
CCC(=O)c1cc2c(cc1NC(=O)c1ccccc1)OCCO2	4µM*	5	3%	-11%	6%	x	4µM*	28%
Cc1ccc(NCC(=O)N/N=C\c2ccc([N+](=O)[O-])o2)cc1	3.2µM*	-82*	u	-29%	29%	x	14µM*	u
Cc1cc(/C=C(\C#N)C(=O)Nc2ccccc2)c(C)n1-c1ccc2c(c1)OCO2	u	-26	u	u	-1%	-7%	18µM*	-13%
CCn1c(=NC(=O)C2COc3ccccc3O2)sc2c(C)ccc(OC)c21 (centres undefined)	u	u	x	x	0%	u	13µM*	36%
Cc1oc2c(c(C)cc3oc(=O)c(CC(=O)NCc4ccc(F)cc4)c(C)c32)c1C	x	-25	-2%[46.1 µM]	4%[46.1 µM]	x	-1%	x	x
O=[N+]([O-])c1cc2c(cc1[N+](=O)[O-])OCCOCCOCCOCCO2	6.3µM*	90	-11%	-42%	-1%	-18%	u	-15%
CC(C)Nc1nnc(SCC(=O)Nc2ccc3c(c2)C(=O)c2ccccc2C3=O)s1	u	73	u	u	-15%	-2%	x	x
O=C(Cc1ccc(Cl)cc1Cl)Nc1ccncc1Cl	7.9µM*	-90*	x	x	-16%	u	7µM*	10µM*
CCOC(=O)c1ccccc1NC(=O)N(Cc1ccco1)C1CCN(C(C)=O)CC1	x	7	x	-5%[46.1 µM]	x	-27%	x	x
S=C(c1ccc(-c2ccc(Cl)c(Cl)c2)o1)N1CCOCC1	u	x	-22%	u	-14%	x	14µM*	-18%
SMILES	HCV inhibitor	HCMV antiviral	MARV entry inh	Lassa entry inh	SARS PLpro yeast	FMDV inh	HCV inh confirm	HCV cytotox
O=[N+]([O-])c1ccc(/C=[N+](\[O-])[C@@H]2CCCC[C@@H]2/[N+]([O-])=C/c2ccc([N+](=O)[O-])o2)o1	u	-98*	u	u	-8%	32µM*	u	u
CC(C)c1nccn1CCC(=O)O	u	19	15%	2%	-7%	18%	x	x
CN1CCN(C(=O)c2ccc3c(c2)N(Cc2cccc(Cl)c2)C(=O)c2ccccc2S3(=O)=O)CC1	-20%	u	x	u	5%	-2%	x	x
O=C(NCc1ccccc1Cl)C(=O)NCC(c1ccc2c(c1)OCO2)N1CCOCC1 (centres undefined)	x	2	x	-1%[46.1 µM]	x	-9%	x	x
COc1cc2sc(C)nc2c2sccc12	2.2µM*	11	3%	1%	3%	-14%	25µM*	43%
CC(C)n1cc(/C=C(\C#N)S(=O)(=O)c2ccccc2)c2ccccc21	8.9µM*	54	u	-12%	0%	4%	u	-13%
COc1cc(C(=O)O/N=C(\N)c2ccc([N+](=O)[O-])cc2)cc(OC)c1OC	u	0	-4%	-23%	0%	-24%	u	26%
O=C(Nc1cc(Br)ccc1O)c1cnn2c(C(F)F)cc(C3CC3)nc12	u	-7	u	u	-6%	-15%	7µM*	-95%
Cc1nc2nc(C)n(CCN3CCOCC3)c(=O)c2c(-c2cccc([N+](=O)[O-])c2)c1C(=O)CCCCCCCCCCN1CCC(c2ccccc2)(c2ccccc2)CC1	u	-78*	0.5µM*	u	x	25µM*	14µM*	u
COc1ccc(N2C(=O)CCC2=O)cc1	2%	35	-15%	0%	4%	-7%	x	x
COc1cccc(CNC(=O)CN2N=C(c3ccc(C)cc3)CCC2=O)c1	x	-39	x	4%[46.1 µM]	x	-16%	x	x
Cc1ccc(NC(=O)C(=O)c2cc(C)n(-c3ccc(F)cc3)c2C)cc1C	x	26	20%[46.1 µM]	u	x	7%	x	x
COC(=O)C1=C(C)NC(=O)NC1c1ccc(-c2ccccc2Cl)o1 (centres undefined)	u	-22	-9%[46.1 µM]	-13%	-3%	u	22µM*	2%
Cc1cnc[nH]1	-61%	-22	x	x	-2%	-16%	9%	-7%
Cc1sc(NC(=O)c2cccs2)c(C(=O)OC(C)C)c1C	-8%	-4	u	-19%	16%	-17%	x	x

Compound activity from PubChem.
